Structures are written as SMILES. Compounds without any hit were thinned out: in the full panel of roughly 79,000, 15% have a hit. A number with no mark means an inactive call. Calls of active or inactive are those of the source. Cut-off read from the data, not from the text of the source: active = growth inhibition above about 70%; inactive = the rest.

The nature of the test: NCI Yeast Anticancer Drug Screen. Data for the rad18 strain (AID 177). Conditions: S. cerevisiae rad18 mutant growth inhibition, stronger effect = higher value. As to the method: Growth inhibition of yeast strains with defined genetic alterations is measured as a screen for potential anti-cancer activity. Selected strains with alterations in DNA damage repair or cell cycle control were exposed to compounds and growth inhibition was measured relative to vehicle treated controls. The strain used in this assay is rad18

Regarding `CNCCCNc1c2ccccc2nc2cccc([N+](=O)[O-])c12`, the growth inhibition (at 1.2 µM) is 92% (active); the growth inhibition (at 3.7 µM) was 95% (active); the growth inhibition (at 11.0 µM) was 93% (active); the growth inhibition (at 33.0 µM) is 95% (active); the growth inhibition (at 100.0 µM) was 96% (active).

`CC(=O)OC1CC2C(C)(C)C(=O)C=C[C@]2(C)C2CCC3(C)C(=CCC3[C@H](CO)C[C@H](O)C(=O)C(C)(C)O)[C@]12C` (stereo not given in full): the growth inhibition reads like this: (at 1.2 µM) -21%; (at 3.7 µM) -21%; (at 11.0 µM) -17%; (at 33.0 µM) 3%; (at 100.0 µM) 74% (active).

In the case of `CC(C)(C)C1=CC(=CC=C2C=CN(CCCCCCCCCCCO)C=C2)C=C(C(C)(C)C)C1=O`, the growth inhibition reads like this: (at 1.2 µM) -4%; (at 3.7 µM) 68%; (at 11.0 µM) 99% (active); (at 33.0 µM) 98% (active); (at 100.0 µM) 97% (active).

Consider `COc1cccc2c1C(=O)c1c(O)c3c(c(O)c1C2=O)C[C@@](O)(C(C)=O)C[C@@H]3OC1CC(OC(C)=O)C(OC(C)=O)C(C)O1` (stereo not given in full), for which the growth inhibition by setting is: (at 1.2 µM) -28%; (at 3.7 µM) -29%; (at 11.0 µM) -16%; (at 33.0 µM) -5%; (at 100.0 µM) -1%.

Regarding `CCC(=O)c1cc(C(=O)C(=S)SC)cc(C(=O)C(=S)SC)c1`, the growth inhibition (at 1.2 µM) is -6%; the growth inhibition (at 3.7 µM) was 49%; the growth inhibition (at 11.0 µM) is 97% (active); the growth inhibition (at 33.0 µM) is 98% (active); the growth inhibition (at 100.0 µM) was 94% (active).

For the compound `Cc1sc2ccc3ccccc3c2[n+]1C`, the growth inhibition is, setting by setting: (at 1.2 µM) 0%; (at 3.7 µM) 4%; (at 11.0 µM) 2%; (at 33.0 µM) -1%; (at 100.0 µM) 87% (active).

In the case of `CC(C)c1ccc(NC(=S)NC(=O)c2ccccc2)cc1`, the growth inhibition is, setting by setting: (at 1.2 µM) -28%; (at 3.7 µM) -28%; (at 11.0 µM) -17%; (at 33.0 µM) 3%; (at 100.0 µM) 26%.

As to `O=C1/C(=C/c2ccccc2)CCCC1CN1CCCCC1` (stereo not given), the growth inhibition (at 1.2 µM) was 34%; the growth inhibition (at 3.7 µM) was 59%; the growth inhibition (at 11.0 µM) was 74% (active); the growth inhibition (at 33.0 µM) was 83% (active); the growth inhibition (at 100.0 µM) was 90% (active).

Values taken from PubChem BioAssay (NCI).
